# Active and inactive are the calls of the source.
# Experiments:
# [1] = small molecules captured by biotinylated probe aFSTL3 – biochemical, small-molecule microarray, fluorescence 635/667, stem cell growth factor project, primary screen (AID 1064); conditions: higher = more signal;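 note: measures binding of the biotinylated anti-FSTL3 antibody to printed compounds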
# [2] = binders from COS7 lysate, DM2A8 probe, primary screen, torsin A project, cell lysate, small-molecule microarray, fluorescence 635/667 (AID 1065); conditions: higher = more signal, COS7 lysate expressing mutant human TOR1A
# [3] = small molecules captured by biotinylated probe aFGF2 – biochemical, small-molecule microarray, fluorescence 635/667, stem cell growth factor project, primary screen (AID 1067); conditions: higher = more signal;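 note: measures binding of biotinylated aFGF2 protein to printed compounds on slides; z-score merges feature fluorescence and signal-to-noise across triplicate slides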
# [4] = small molecules captured by biotinylated probe aFGF10 – biochemical, small-molecule microarray, fluorescence 635/667, stem cell growth factor project, primary screen (AID 1071); conditions: higher = more signal;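 note: score merges 667 nm spot intensity and signal to noise from triplicate slides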
# [5] = biological target: Neurogenic locus notch homolog protein 2 (Homo sapiens) (UniProt Q04721); test: small molecules binding Notch2 protein – biochemical, small-molecule microarray, 635 nm fluorescence, stem cell growth factors, primary screen (AID 1073); conditions: higher = more signal
# [6] = biological target: Pro-neuregulin-1, membrane-bound isoform (Homo sapiens) (UniProt Q02297); test: small molecules binding neuregulin-1 protein – biochemical, small-molecule microarray, fluorescence 635/667, psychiatric disease protein project, primary screen (AID 1075); conditions: NRG1 binding, 635 nm fluorescence, higher = more signal;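 note: score combines 667 nm spot fluorescence with signal to noise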
# Chain of Pro-neuregulin-1, membrane-bound isoform (Homo sapiens) (Q02297 whole entry, looked up, the tested form may be a part, canonical isoform): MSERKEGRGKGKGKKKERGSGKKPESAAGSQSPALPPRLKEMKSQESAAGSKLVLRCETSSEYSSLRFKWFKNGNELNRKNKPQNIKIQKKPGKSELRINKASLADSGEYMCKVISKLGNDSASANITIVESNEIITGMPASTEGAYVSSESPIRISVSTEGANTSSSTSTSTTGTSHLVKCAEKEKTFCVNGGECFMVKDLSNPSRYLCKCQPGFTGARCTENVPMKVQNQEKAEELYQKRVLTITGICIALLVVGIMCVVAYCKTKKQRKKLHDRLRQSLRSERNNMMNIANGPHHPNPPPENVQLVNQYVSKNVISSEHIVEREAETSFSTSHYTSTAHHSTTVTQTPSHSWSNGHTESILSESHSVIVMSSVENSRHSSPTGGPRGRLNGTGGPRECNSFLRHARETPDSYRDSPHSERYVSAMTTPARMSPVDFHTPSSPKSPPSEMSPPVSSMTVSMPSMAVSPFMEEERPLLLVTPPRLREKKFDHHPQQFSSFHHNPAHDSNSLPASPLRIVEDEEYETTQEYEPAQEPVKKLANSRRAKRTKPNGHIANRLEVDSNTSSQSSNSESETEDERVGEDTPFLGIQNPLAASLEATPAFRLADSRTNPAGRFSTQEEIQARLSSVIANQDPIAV
# [7] = tested on: Neuregulin-1 EGF-like domain; test: small molecules binding NRG1 EGF domain – biochemical, small-molecule microarray, 635 nm fluorescence, primary screen (AID 1081); conditions: higher = more signal;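 note: binding of the protein to compounds printed on small-molecule microarray slides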
# [8] = FRG1 expression reporter modulators in myotubes – cell-based, C2C12 myotubes, firefly/Renilla luciferase, luminescence, FRG1 inhibition for FSHD, primary screen (AID 1084); conditions: FRG1 promoter luciferase, higher = more signal, called active from +8 up or from −8 down
# [9] = small molecules captured by biotinylated probe aFST – biochemical, small-molecule microarray, fluorescence 635/667, stem cell growth factor project, primary screen (AID 1086); conditions: higher = more signal;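 note: score merges 667 nm fluorescence with signal-to-noise of each printed compound spot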
# [10] = binders of probe aHhip on microarray, primary screen, stem cell growth factor project, biochemical, small-molecule microarray, fluorescence 635/667 (AID 1087); conditions: higher = more signal;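 note: score merges spot fluorescence at 667nm with spot signal to noise ratio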
# [11] = tested on: PRMT1 (protein arginine N-methyltransferase 1); test: small molecules binding arginine methyltransferase PRMT1 – biochemical, small-molecule microarray, 635 nm fluorescence, primary screen (AID 1088); conditions: higher = more signal;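 note: binding of Prmt1 protein to compounds spotted on small-molecule microarray slides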
# [12] = growth effects on S. cerevisiae YJM789 – YJM789 clinical isolate, OD600, 24 h, basal, primary screen (AID 1089); conditions: higher = more signal, called active from +8 up or from −8 down;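 note: growth of clinical yeast isolate S. cerevisiae YJM 789 seeded 1000 cells per well; test concentration not given here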
# [13] = S. pombe growth modifiers, basal conditions – strain 972, OD600, 24 h, no modulator, primary screen (AID 1090);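 note: basal condition with compound alone and no growth modifier present; test concentration not given here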; conditions: S. pombe 972 growth, higher = more signal, called active from +8 up or from −8 down
# [14] = budding yeast growth modifiers under rapamycin – strain BY4716, OD600, 96 h, primary screen (AID 1091); note: test concentration not given here; conditions: S. cerevisiae BY4716 + rapamycin, higher = more signal, called active from +8 up or from −8 down
# [15] = biological target: Torsin-1A-interacting protein 2 (Homo sapiens) (UniProt Q8NFQ8); test: small molecules binding lysate-expressed LULL1 – cell lysate, human LULL1 lysate, 635/667 nm fluorescence, primary screen (AID 1092); conditions: small-molecule microarray, hLULL1 lysate binding, 635 nm fluorescence; higher = more signal;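 note: probe is lysate of COS7 cells overexpressing human LULL1; score merges per-feature 667 nm fluorescence with signal-to-noise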
# Chain of Torsin-1A-interacting protein 2 (Homo sapiens) (Q8NFQ8 whole entry, looked up): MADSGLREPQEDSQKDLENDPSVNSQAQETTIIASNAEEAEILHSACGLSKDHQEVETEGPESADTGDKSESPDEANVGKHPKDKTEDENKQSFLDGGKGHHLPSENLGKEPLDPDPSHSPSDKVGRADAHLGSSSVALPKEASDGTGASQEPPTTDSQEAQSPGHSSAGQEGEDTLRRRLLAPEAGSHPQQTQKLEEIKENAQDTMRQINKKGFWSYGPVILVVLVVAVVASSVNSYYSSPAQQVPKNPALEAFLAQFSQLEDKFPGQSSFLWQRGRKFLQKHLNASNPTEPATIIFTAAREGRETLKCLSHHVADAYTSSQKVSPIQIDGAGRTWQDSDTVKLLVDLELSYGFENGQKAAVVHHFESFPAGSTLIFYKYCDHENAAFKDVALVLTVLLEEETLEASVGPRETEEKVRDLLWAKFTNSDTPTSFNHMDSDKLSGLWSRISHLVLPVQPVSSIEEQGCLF
# [16] = optical density change of DRC41 E. coli – strain DRC41, OD650, 24 h, E. coli filamentation project, primary screen (AID 1093);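 note: MC1000 strain lacking acrAB efflux and sulA so SOS filamentation is blocked; test concentration not given here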; conditions: E. coli DRC41 growth, higher = more signal, called active from +8 up or from −8 down
# [17] = probe aLefty2 binding to arrayed compounds – biochemical, biotinylated probe, 635/667 nm fluorescence, primary screen (AID 1094); conditions: small-molecule microarray, higher = more signal;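 note: score merges spot fluorescence near 667 nm with spot signal-to-noise ratio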
# [18] = tested on: Noggin (protein binding on small-molecule microarray); test: small molecules binding Noggin protein – biochemical, 635/667 nm fluorescence, primary screen (AID 1095); conditions: 635 nm fluorescence, higher = more signal;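 note: score merges 667 nm feature fluorescence with signal to noise over triplicate slides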
# [19] = biological target: Neurogenic locus notch homolog protein 3 (Homo sapiens) (UniProt Q9UM47); test: small molecules binding NOTCH3 protein – biochemical, 635/667 nm fluorescence, primary screen (AID 1096); conditions: small-molecule microarray, 635 nm fluorescence, higher = more signal
# Chain of Neurogenic locus notch homolog protein 3 (Homo sapiens) (Q9UM47 whole entry, looked up): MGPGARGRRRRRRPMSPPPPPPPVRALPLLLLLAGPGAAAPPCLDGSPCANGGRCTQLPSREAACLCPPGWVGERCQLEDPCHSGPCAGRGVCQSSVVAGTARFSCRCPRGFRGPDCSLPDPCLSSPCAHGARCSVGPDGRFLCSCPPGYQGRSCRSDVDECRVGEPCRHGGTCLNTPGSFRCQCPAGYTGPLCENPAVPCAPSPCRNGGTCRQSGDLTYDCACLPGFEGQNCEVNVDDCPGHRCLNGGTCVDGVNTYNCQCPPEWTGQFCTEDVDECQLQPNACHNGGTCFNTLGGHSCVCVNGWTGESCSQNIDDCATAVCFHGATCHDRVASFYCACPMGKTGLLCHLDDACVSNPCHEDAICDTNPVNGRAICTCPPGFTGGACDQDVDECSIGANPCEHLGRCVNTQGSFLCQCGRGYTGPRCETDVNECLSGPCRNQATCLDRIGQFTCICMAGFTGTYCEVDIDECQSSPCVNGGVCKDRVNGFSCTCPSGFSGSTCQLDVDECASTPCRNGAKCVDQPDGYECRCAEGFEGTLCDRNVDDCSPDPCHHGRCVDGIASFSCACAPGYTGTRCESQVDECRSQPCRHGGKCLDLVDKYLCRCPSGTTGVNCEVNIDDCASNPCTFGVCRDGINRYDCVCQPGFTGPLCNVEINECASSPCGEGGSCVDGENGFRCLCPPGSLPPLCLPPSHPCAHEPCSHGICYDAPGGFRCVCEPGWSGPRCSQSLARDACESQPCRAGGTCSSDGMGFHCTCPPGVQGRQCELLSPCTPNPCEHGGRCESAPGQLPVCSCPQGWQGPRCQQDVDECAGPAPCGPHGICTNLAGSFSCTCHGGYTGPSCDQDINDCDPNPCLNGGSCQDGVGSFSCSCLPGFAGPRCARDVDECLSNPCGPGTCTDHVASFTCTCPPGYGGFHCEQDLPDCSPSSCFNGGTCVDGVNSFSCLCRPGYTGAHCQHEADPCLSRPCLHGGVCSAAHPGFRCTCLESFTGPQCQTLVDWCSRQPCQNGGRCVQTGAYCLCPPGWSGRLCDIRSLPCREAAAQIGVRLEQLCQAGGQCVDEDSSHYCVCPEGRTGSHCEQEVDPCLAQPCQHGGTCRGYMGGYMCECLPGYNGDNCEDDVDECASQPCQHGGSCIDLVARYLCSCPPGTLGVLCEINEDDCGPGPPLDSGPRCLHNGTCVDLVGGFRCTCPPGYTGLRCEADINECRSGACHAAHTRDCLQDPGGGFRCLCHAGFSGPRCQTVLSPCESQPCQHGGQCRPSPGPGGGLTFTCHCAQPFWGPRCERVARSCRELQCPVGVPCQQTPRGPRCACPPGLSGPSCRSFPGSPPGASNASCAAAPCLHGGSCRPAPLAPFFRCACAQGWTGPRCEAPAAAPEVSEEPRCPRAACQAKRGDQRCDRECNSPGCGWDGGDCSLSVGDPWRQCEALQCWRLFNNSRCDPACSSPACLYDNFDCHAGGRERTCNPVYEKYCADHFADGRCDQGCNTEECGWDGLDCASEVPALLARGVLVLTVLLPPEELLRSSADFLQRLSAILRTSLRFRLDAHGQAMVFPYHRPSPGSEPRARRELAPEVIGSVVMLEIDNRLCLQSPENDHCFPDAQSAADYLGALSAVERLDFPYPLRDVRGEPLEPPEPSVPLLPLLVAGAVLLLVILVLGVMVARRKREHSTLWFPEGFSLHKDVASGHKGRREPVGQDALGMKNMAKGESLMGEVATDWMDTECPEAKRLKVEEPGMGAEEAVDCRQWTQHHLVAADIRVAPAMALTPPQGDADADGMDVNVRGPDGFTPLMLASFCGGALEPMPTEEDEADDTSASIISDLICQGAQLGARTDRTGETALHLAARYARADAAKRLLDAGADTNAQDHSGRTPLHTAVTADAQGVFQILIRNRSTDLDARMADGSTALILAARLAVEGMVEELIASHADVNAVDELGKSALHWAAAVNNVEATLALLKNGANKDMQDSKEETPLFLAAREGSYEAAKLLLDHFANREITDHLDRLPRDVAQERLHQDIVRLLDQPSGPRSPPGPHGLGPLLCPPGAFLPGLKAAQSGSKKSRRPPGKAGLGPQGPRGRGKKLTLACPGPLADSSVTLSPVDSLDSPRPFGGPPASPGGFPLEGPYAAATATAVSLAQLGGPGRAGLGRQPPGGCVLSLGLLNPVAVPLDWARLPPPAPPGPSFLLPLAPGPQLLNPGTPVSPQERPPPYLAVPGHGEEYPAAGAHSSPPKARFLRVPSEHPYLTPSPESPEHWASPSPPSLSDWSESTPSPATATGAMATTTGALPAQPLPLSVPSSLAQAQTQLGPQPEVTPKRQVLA
# [20] = probe aEGFR binding to arrayed compounds – biochemical, biotinylated probe, 635/667 nm fluorescence, primary screen (AID 1097); conditions: small-molecule microarray, higher = more signal;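 note: probe is a biotinylated anti-EGFR antibody binding compounds printed on slides; score combines fluorescence near 667 nm and signal to noise of each spot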
Compound,composite z-score [1],composite z-score [2],composite z-score [3],composite z-score [4],composite z-score [5],composite z-score [6],composite z-score [7],z-score [8],composite z-score [9],composite z-score [10],composite z-score [11],z-score [12],z-score [13],z-score [14],composite z-score [15],z-score [16],composite z-score [17],composite z-score [18],composite z-score [19],composite z-score [20]
C=CCOC(=O)[C@H]1[C@@H]2C(=O)O[C@@H](c3ccccc3)[C@@H](c3ccccc3)N2[C@@H](c2ccc(OCCOC(=O)[C@H]3C[C@H]4C(=O)N5CCC[C@H]5C(=O)N4[C@H]3c3ccc(O)cc3)cc2)[C@]12C(=O)Nc1ccccc12,-0.168,0.847,0.0069,0.516,1.47,1.33,1.4,1.31 (inactive),0.0557,0.0881,1.54,1.31 (inactive),0.998 (inactive),3.27 (inactive),3.03,-0.92 (inactive),0.0292,0.744,0.938,0.127
O=C1OCC=C[C@H]2OC34C=CCN(c5ccc6ccccc6c5)C(=O)[C@H]3N(CCCCCCO)C(=O)[C@@H]4[C@@H]12 (stereo not given in full),0.787,1.94,-0.133,-0.566,-1.15,0.781,1.57,0.78 (inactive),-0.302,-0.226,-0.518,-0.966 (inactive),-0.715 (inactive),-0.806 (inactive),2.62,-0.133 (inactive),-0.0493,-1.33,-0.435,-0.256
CN1C(=O)C2C=CC(C(O)c3ccc(-c4ccccc4)s3)N(N(c3ccccc3)c3ccccc3)C2C1=O (stereo not given),0.415,-0.235,0.0034,0.199,1.15,0.782,0.949,0.685 (inactive),0.422,0.248,0.668,0.187 (inactive),0.947 (inactive),1.33 (inactive),1.93,-0.422 (inactive),0.164,-0.132,1.12,-0.0003
CCN(CC)c1ccc(N2CC=CC34O[C@@H]5/C=C\CCCOC(=O)C5[C@H]3C(=O)N(CCO)[C@@H]4C2=O)cc1 (stereo not given in full),0.244,-0.542,-0.0785,-0.715,-1.24,1.84,0.632,0.599 (inactive),-0.584,-0.0061,0.0226,0.0765 (inactive),-1.11 (inactive),0.0541 (inactive),1.3,0.557 (inactive),-0.253,-0.715,-0.162,-0.286
C=C/C=C/[C@H]1C(=C)CN([C@@H](Cc2ccccc2)C(=O)OC)[C@@H]1[C@H](O)Cc1ccccc1,0.042,-0.951,-0.203,-0.189,-1.06,-0.824,-0.5,-0.164 (inactive),-0.364,-0.455,-0.473,-0.15 (inactive),-1.35 (inactive),-0.557 (inactive),0.428,0.311 (inactive),-0.149,-0.219,-0.0424,-0.316
O=C1NCC(=O)N2[C@@H]1C[C@@H](C(=O)O)[C@H]2c1cccc(OCCO)c1,3.93,2.65,1.02,0.935,1.82,2.97,1.53,3.17 (inactive),3.63,3.89,1.54,-0.215 (inactive),-14.2 (active),0.273 (inactive),4.93,0.0664 (inactive),1.81,2.31,1.03,1.41
C[C@@]1([C@@H](NC(=O)c2ccccc2)c2ccc(-c3ccccc3)cc2)C[C@H]1C1CCCCC1,0.742,-0.671,0.0891,-0.227,1.16,-0.0156,-0.382,2.09 (inactive),0.57,0.122,-1.93,-0.0151 (inactive),0.443 (inactive),0.32 (inactive),0.429,-1.48 (inactive),0.527,-0.992,-1.42,0.247
CC1CC/C=C\[C@H]2OC34C=CCN(c5ccc(Cl)cc5)C(=O)[C@H]3N(CCO)C(=O)[C@]4(C)C2C(=O)O1 (stereo not given in full),0.359,0.0741,-0.12,-0.472,-0.749,0.93,0.842,-0.39 (inactive),-0.448,-0.106,0.517,-1.51 (inactive),-1.4 (inactive),-0.528 (inactive),0.139,0.613 (inactive),-0.0619,-0.504,0.105,-0.166
NCCCCCNC(=O)[C@@H]1C[C@@H]2C(=O)NCC(=O)N2[C@@H]1c1ccc(O)cc1,-0.293,0.304,-0.129,0.975,-0.195,0.817,1.25,0.117 (inactive),-0.107,-0.0994,1.53,-0.491 (inactive),-0.723 (inactive),0.124 (inactive),2.51,-0.031 (inactive),-0.145,1.37,0.892,-0.192
O=C1C2C=CC(C(O)C3CCCCC3)N(Nc3ccc([N+](=O)[O-])cc3)C2C(=O)N1c1ccccc1 (stereo not given),0.274,0.167,0.0333,0.239,-0.795,1.33,1.18,-1.48 (inactive),-0.688,-0.236,1.56,0.139 (inactive),0.341 (inactive),3.55 (inactive),3.19,-1.15 (inactive),-0.314,-0.995,-0.273,-0.226
CN1C(=O)C2C=CC(C(O)c3ccc(I)cc3)N(N3CCCCC3)C2C1=O (stereo not given),0.151,0.235,0.0671,1.09,1.71,1.73,1.27,1.14 (inactive),1.4,-0.0346,1.55,0.276 (inactive),-1.13 (inactive),-0.0412 (inactive),3.36,-1.74 (inactive),0.583,0.282,1.04,0.0747
COCCCNC(=O)[C@@]1(Cc2ccccc2N=[N+]=[N-])N=C(c2ccc(OCCCO)cc2)O[C@H]1c1ccccc1N=[N+]=[N-],0.622,0.81,-0.252,0.436,1.37,1.52,0.831,-0.702 (inactive),1.36,-0.26,1.56,0.253 (inactive),-0.143 (inactive),2.01 (inactive),3.27,-0.27 (inactive),0.23,0.0556,1.1,0.0507
O=C1NC(=O)C2C1C=CC(C(O)Cc1ccccc1)N2Nc1ccc(Cl)cc1Cl (stereo not given),0.536,-0.169,-0.0374,-0.634,0.614,2,0.371,1.53 (inactive),0.337,0.176,-0.403,-4.33 (inactive),-1.51 (inactive),-0.125 (inactive),3.21,0.177 (inactive),-0.0134,-0.49,0.332,-0.096
C=CCOC(=O)[C@@H]1[C@H]2C(=O)O[C@H](c3ccccc3)[C@H](c3ccccc3)N2[C@H](c2ccc(OCCOC(=O)[C@@H]3C[C@@H]4C(=O)N[C@@H](Cc5ccccc5)C(=O)N4[C@@H]3c3ccc(O)cc3)cc2)[C@@]12C(=O)Nc1ccc(I)cc12,-0.219,0.602,-0.0944,0.302,0.825,0.612,1.14,1.42 (inactive),0.11,0.238,1.55,0.607 (inactive),1.18 (inactive),4.44 (inactive),2.06,1.37 (inactive),-0.135,1.87,1.11,-0.0828
C=C(C)C1C(=C)CN([C@H](CO)c2ccccc2)C1=O (stereo not given in full),0.172,-0.605,-0.132,-0.205,-0.725,-0.461,-0.708,0.0392 (inactive),-0.0839,-0.0296,0.0584,-0.329 (inactive),-0.635 (inactive),-1.97 (inactive),1.62,-0.233 (inactive),-0.0757,0.245,0.0316,-0.18
O=C(NCc1ccccc1)[C@@]1(CCS(=O)(=O)c2ccccc2)N=C(c2ccc(OCCCO)cc2)O[C@H]1c1ccccc1,-0.0744,0.345,0.115,0.488,1.56,1.82,1.19,-2.73 (inactive),1.6,0.0274,1.56,1.72 (inactive),-0.129 (inactive),34.4 (active),3.56,0.988 (inactive),0.215,0.878,1.06,0.116
CN(C)CCCC[C@@H]1NC(=O)[C@H]2C[C@@H](C(=O)NCCCCCNC(=O)CS)[C@@H](c3cccc(OCCO)c3)N2C1=O,-0.23,0.411,-0.0785,-0.0727,-0.21,0.727,1.27,0.498 (inactive),0.0184,-0.305,1.18,-1.14 (inactive),-1.3 (inactive),-0.296 (inactive),2.79,-0.328 (inactive),0.0144,1.54,0.534,-0.136
Cc1ccc(S[C@]2(C(=O)NCC(C)C)CC(=O)N(Cc3cc(C(F)(F)F)cc(C(F)(F)F)c3)[C@@H]2c2ccc(CO)cc2I)cc1,1.61,-0.367,-0.113,-0.637,-1.1,1.13,0.102,-0.286 (inactive),0.0584,-0.216,0.714,-1.79 (inactive),-1.94 (inactive),0.651 (inactive),0.736,-0.161 (inactive),0.31,-2.5,-0.332,-0.0824
COCC(=C=CC[C@@H](O)c1ccccc1OCCO)C[C@@H](O)c1cc(Cl)cc(Cl)c1O,-0.685,0.528,-0.0276,1.14,1.09,0.935,1,-0.914 (inactive),0.624,0.164,1.53,0.157 (inactive),-0.563 (inactive),0.0403 (inactive),2.13,0.0142 (inactive),-0.053,1.42,1.07,-0.0353
C=C(COC)/C(=C/C[C@H](OC(=O)c1ccncc1)c1ccc(OCCO)cc1)c1cnc2ccccc2c1,-0.219,0.833,0.0485,0.97,1.57,1.4,1.14,1.87 (inactive),1.14,0.12,1.53,-0.922 (inactive),-1.39 (inactive),0.0294 (inactive),3.13,-0.124 (inactive),-0.0094,1.39,1.05,0.0176
